High-throughput results deposited in PubChem by National Center for Advancing Translational Sciences (NCATS).
The list is not random: actives were taken first. Their share in the collection is about 0.35%.
B2AR arrestin: qHTS assay of beta-arrestin-biased ligands of beta2-adrenergic receptor | Beta-2 adrenergic receptor (Homo sapiens), P07550 | beta-arrestin recruitment to beta2AR, cell-based reporter | Potency, µM (series often up to 46.1 µM), for inactives: at the top dose activation, usual class: activators | 330,000 tested, 0.02% active;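 also: 0% = DMSO controls and full agonism = EC100 isoproterenol or metaproterenol; nearly all actives have a fitted effect of over 65% in size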
GLS inh: qHTS for Inhibitors of Glutaminase (GLS). Glutaminase kidney isoform, mitochondrial (Homo sapiens), O94925. GLS enzymatic activity, qHTS titration. Potency, µM (doses to about 45.5 µM), without a hit: at the highest dose activity change, negative = inhibition, actives largely listed as inhibitors. 410,000 tested, 0.21% active. AID 624170, 2012
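Read-out is an Amplex red fluorescence increase coupled through glutamate oxidase and HRP, measured before and after 30 min room-temperature incubation. hKGA is in 45 mM KH2PO4 (pH 8.2) with 0.02% Tween-20; glutamine added as 1mM solution.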
Apoferritin bind: qHTS Assay for Identification of Novel General Anesthetics | apoferritin/1-aminoanthracene competitive binding, fluorescence | AID 485281, 2010 | 350,000 tested, 0.074% active | Potency, µM (series often up to 77.5 µM), for the others: top-dose activity change, negative = displacement, usual class: inhibitors | Ferritin light chain (Equus caballus), P02791; also: nearly all actives have a fitted effect of over 20% in size
Target sequence (P02791 2-175 limits assumed): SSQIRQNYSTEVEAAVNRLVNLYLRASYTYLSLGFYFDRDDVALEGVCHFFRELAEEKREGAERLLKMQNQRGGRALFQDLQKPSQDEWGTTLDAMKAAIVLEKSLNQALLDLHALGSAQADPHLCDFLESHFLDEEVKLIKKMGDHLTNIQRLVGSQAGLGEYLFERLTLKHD
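Horse-spleen apoferritin (10 uM) was mixed with 50% saturated 1-aminoanthracene in PBS, exposed to compounds for 10 min at room temperature, and read for fluorescence (ex 380 nm, em 535 nm). Competitive displacement was fitted with a four-parameter Hill equation.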
MBNL1-CUG inh: qHTS Assay for Inhibitors of MBNL1-poly(CUG) RNA binding. Muscleblind-like protein 1 (Homo sapiens), Q9NR56. TR-FRET MBNL1-His/biotin-(CUG)12 binding, 665/545 ratio. Potency, µM (series often up to 57.5 µM), without a hit: at the highest dose activity change, negative = inhibition, usual class: inhibitors. 280,000 tested, 0.036% active; active = well fitted inhibition curve with a large enough effect in the signal ratio, with a control signal flat, not every such curve was filed as active; inconclusive = small, poorly fitted or top-dose-only effect, or effect the other way, or a change in a side signal; inactive = no such curve, though single readings can be large or run the other way; the % refers to the signal ratio
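MBNL1-His + Biotin-(CUG)12, cpd titration 92 nM–58 uM; Tb anti-His Ab 0.055 ng/ul, SA-XL665 5 nM (final); 60 min RT; ratiometric 665/545 nm, Ex 340 nm; normalized to buffer and full-complex controls.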
BCR signal inh: qHTS Assay to Find Inhibitors of Chronic Active B-Cell Receptor Signaling; Potency, µM (top dose mostly 46.1 µM), without a hit: top-dose activity change, negative = inhibition, actives largely listed as inhibitors; 340,000 tested, 0.05% active; ABC-DLBCL IkBa-CBG/CBR reporter, luminescence ratio, 4 h; active = well fitted inhibition curve with a large enough effect in the signal ratio, with a control signal flat, not every such curve was filed as active; inconclusive = small, poorly fitted or top-dose-only effect, or effect the other way, or a change in a side signal; the % refers to the signal ratio;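 also: plate controls were basal doxycycline-induced cells for no effect and cells given 10 µM MG132 for full effect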
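Doxycycline induced both beetle luciferases in TMD8 lymphoma cells; IKK-driven degradation limits the IkappaBalpha-fused green signal, while red luminescence normalises for cell number and nonspecific effects. Compounds tested up to 46 uM, 4 hrs.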
* hit, by the source's call; i = inactive; u = inconclusive; x = not tested or not shown. Unless noted, calls follow the shape of the dose curve; as a rule, active = well fitted curve in the direction sought with a large enough effect; inconclusive = small, poorly fitted or top-dose-only effect, or another doubt; inactive = no such curve, though single readings can be large; an effect the other way counts as inactive or inconclusive. Unless noted, % is scaled to controls: 0 for no effect and ±100 for the full control effect; potency is read from the fitted curve at half-maximal effect.

SMILES | B2AR arrestin | GLS inh | Apoferritin bind | MBNL1-CUG inh | BCR signal inh
CCN1C(=O)/C(=C\N(C)C)NC1=S | 3% | 29% | -3% | -9% | 0%
COc1cc(/C=C/C(=O)O[C@H]2CC[C@]34C[C@]35CC[C@]3(C)[C@@H]([C@H](C)CCC=C(C)C)CC[C@@]3(C)C5CCC4C2(C)C)ccc1O (stereo partly specified) | x | -3% | x | x | x
Oc1c(Cl)cc(Cl)c2c1NCCC2 | -2% | 11µM* | 2% | -10% | -21%
O=C(c1nc2ccccn2c1CN1CCN(c2ccccc2O)CC1)N1CCCC1 | 0% | 3.5µM* | -1% | 1% | 2%
CCOc1ccccc1Oc1ncnc2c1oc1ccccc12 | x | -12% | -2% | x | u
COc1ccc2ccccc2c1/C=N/Nc1ccc(Cl)c(C(=O)O)c1 | 0% | u | -11% | u | u
O=C(NCC(=O)N1CCN(c2ccccc2O)CC1)C1CCCCC1 | -1% | 5.6µM* | x | x | -5%
CCOc1cc(/C=N/NC(=O)c2ccc(=O)n(C)c2)ccc1O | -1% | 7.9µM* | -3% | 7% | 3%
Cc1cc(-n2c(=O)[nH]c(=O)n(C)c2=O)ccc1Oc1ccc(S(=O)(=O)C(F)(F)F)cc1 | x | 1% | x | x | x
Cc1cc(O)c2c(c1O)C(=O)[C@]13C(=C2O)C(=O)[C@@H]2[C@@H](O)[C@H]1[C@@H]1[C@H](O)[C@H]3C(=O)C3=C(O)c4c(O)cc(C)c(O)c4C(=O)[C@]312 | -1% | 6.3µM* | x | x | u
CC(=O)O[C@H](C)OC(=O)[C@@H](C)c1ccc(-c2ccccc2)c(F)c1 | x | -8% | x | x | x
CC1CCCN(C(=O)COc2ccc(Nc3ccccc3)cc2)C1 (stereo unspecified) | -1% | -15% | 18µM* | -2% | u
O=C(NNc1ccc(-c2csnn2)cc1)c1ccccc1C(F)(F)F | 0% | 11µM* | -12% | 3% | -27%
CC(C)c1cc(-c2nc(-c3cccc(Cl)c3)no2)n[nH]1 | x | -1% | u | x | x
N#Cc1c(-c2ccccc2)nc(SCC(=O)N(c2ccccc2)c2ccccc2)[nH]c1=O | -1% | 2% | 2% | u | u
CC(C)C[C@@H](CNCC(=O)[C@H](Cc1ccccc1)NC(=O)c1[nH]cnc1C(=O)N[C@H](CN)CC(C)C)NC(=O)c1nc[nH]c1C(=O)N[C@@H](CC(=O)O)C(=O)O | x | 13µM* | x | x | x
CC(C1CC2CCC1C2)n1c(-c2ccco2)n[nH]c1=S (stereo unspecified) | 0% | 11µM* | -12% | -1% | 5%
CCc1ccc(N2CC(C(=O)OCc3nc4ccsc4c(=O)[nH]3)CC2=O)cc1 (stereo unspecified) | 0% | 18µM* | x | x | 12%
Cc1cccc(CSc2ncc(Cl)c(C(=O)Nc3nnc(C)s3)n2)c1 | x | 8% | 14µM* | x | x
CC1CC(C(F)(F)F)n2nc(C(=O)O)cc2N1 (stereo unspecified) | 0% | 4% | -7% | -16% | -7%
O=C(N/N=C/c1cc([N+](=O)[O-])ccc1O)NC12CC3CC(CC(C3)C1)C2 | -1% | 10µM* | u | 9% | 2%
Cn1cc([N+](=O)[O-])c(C(=O)Nc2ccc(C(=O)N3CCCCC3)cc2)n1 | 4% | 3% | -21% | u | -9%
CC(C)S(=O)(=O)c1oc(-c2ccc(F)cc2)nc1S(=O)(=O)c1ccccc1 | x | 1% | -17% | x | x
COC(=O)CSc1nc(C)c(C(C)=O)cc1C#N | 6% | 1% | 9% | 13% | u
N#C/C(=C\c1cccc(NC(=O)c2ccccc2Cl)c1)C(=O)NCCc1ccccc1 | 5% | -4% | -15% | 1% | 21µM*
CCCSc1nc(C)c(C(C)=O)cc1C#N | 0% | 1% | -4% | -6% | 18µM*
Cc1nc2ccc(-c3nc4ccc(N)cc4[nH]3)cc2[nH]1 | 0% | 8.9µM* | 106% | -7% | u
